Screening results from PubChem BioAssay.
JMJD2A Tudor: qHTS Assay for Inhibitors of JMJD2A-Tudor Domain | AlphaScreen JMJD2A-Tudor / H3K4me3 peptide binding | Lysine-specific demethylase 4A (Homo sapiens), O75164 | Potency, µM (highest dose often 114 µM), without a hit: at the top dose activity change, negative = inhibition, most hits filed as inhibitors | 4.4% of 390,000 active; further: potency means the concentration at half of the fitted maximal effect; on the % scale 0 is the no-effect control and ±100 the full control effect; nearly all actives have a fitted effect of over 50% in size
G9a inh: qHTS Assay for Inhibitors of Histone Lysine Methyltransferase G9a. Histone-lysine N-methyltransferase EHMT2 (Homo sapiens), Q96KQ7. G9a H3K9 monomethylation, AlphaScreen, 2 h. Potency, µM (doses to about 102 µM), for the others: at the highest dose activity, negative = inhibition, hits mostly inhibitors. 8.8% of 350,000 active; further: potency means the concentration at half of the fitted maximal effect; on the % scale 0 is the no-effect control and ±100 the full control effect; nearly all actives have a fitted effect of over 75% in size
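Using a bead-based AlphaScreen, monomethylated H3K9 product from 2 h room-temperature reactions (G9a 20 nM, peptide 500 nM, SAM 20 uM) was detected with 0.5 ug/mL rabbit anti-H3K9me1 antibody.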
HP1b binding inh: HTS for Inhibitors of HP1-beta Chromodomain Interactions with Methylated Histone Tails; Chromobox protein homolog 1 (Homo sapiens), P83916; AlphaScreen HP1-beta / biotin-H3K9me3 peptide binding; Potency, µM (highest dose often 114 µM), for the others: at the top dose activity change, negative = inhibition, usual class: inhibitors; 0.56% of 390,000 active; AID 540317, 2011; further: potency means the concentration at half of the fitted maximal effect; nearly all actives have a fitted effect of over 70% in size
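Compound inhibition of the preformed complex between 50 nM HP1-beta and 50 nM biotinylated H3K9me3 peptide was read by AlphaScreen. Buffer was PBS pH 7.4 with 0.01% Tween-20. Incubations ran 30 min at room temperature, with 10 ug/mL donor/acceptor beads.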
CtBP-E1A inh: qHTS Assay for Inhibitors of the CtBP/E1A Interaction; CtBP / adenovirus E1A interaction (AlphaScreen); AlphaScreen GST-E1A/His-CtBP binding, 1536-well; active compounds read low; activity change, % (concentration not given with the values); 0.49% of 340,000 active; in the data active means activity change below about -65%; inconclusive means mostly about -30% to -63%; further: on the % scale 0 is the no-effect control and ±100 the full control effect
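AlphaScreen with 125 nM GST-E1A and 125 nM His-CtBP (5X stocks) in Tris pH 8.0, 300 mM NaCl, BSA, Tween 20, TCEP. Compounds preincubated 2 h at 37 deg C, then glutathione donor/nickel acceptor beads added for 1 h at 37 deg C in dark.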
Six1-Eya2 blk: qHTS Assay for Inhibitors of the Six1/Eya2 Interaction; AID 651725, 2012; Homeobox protein SIX1 (Homo sapiens) + Protein phosphatase EYA2 (Homo sapiens), …; activity change, % (test concentration not listed); AlphaScreen GST-Six1/His-Eya2 binding, biochemical; active compounds read low; 0.56% of 360,000 active; in the data active means activity change below about -65%; inconclusive means mostly about -30% to -63%; further: on the % scale 0 is the no-effect control and ±100 the full control effect
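AlphaScreen luminescence read after one hour at 37 °C in darkness. Pin-transferred compounds met GST-Six1 and His-Eya2 protein (5X stock 250 nM/500 nM) plus glutathione donor and Ni-chelate acceptor beads (5X, 50 ug/mL).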
BAZ2B inh: qHTS Assay for Inhibitors of BAZ2B | Bromodomain adjacent to zinc finger domain protein 2B (Homo sapiens), Q9UIF8 | 4.4% of 360,000 active | Potency, µM (titrated, usually from 114 µM), without a hit: at the highest dose activity change, negative = inhibition, usual class: inhibitors | AlphaScreen BAZ2B-H3K14Ac peptide displacement; further: potency means the concentration at half of the fitted maximal effect; on the % scale 0 is the no-effect control and ±100 the full control effect; nearly all actives have a fitted effect of over 60% in size
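AlphaScreen displacement: compounds (up to 110uM) incubated 30 min at room temperature with a preformed 50 nM BAZ2B/50 nM biotinylated H3K14Ac peptide complex in PBS pH 7.4 with Tween-20. Donor and acceptor beads at 10 ug/mL final added, 20 min light-protected before reading.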
An asterisk follows results filed as active; u = inconclusive; x = no result shown; [ ] = another dose, or the depositor's remark. Most compounds without a hit are left out; they make up all but 10% or so of the library. Unless noted, the call rests on the fitted dose curve; in most records, active means well fitted inhibition curve with a large enough effect; inconclusive means small, poorly fitted or top-dose-only effect; inactive means no such curve, though single readings can be large or run the other way.

SMILES	JMJD2A Tudor	G9a inh	HP1b binding inh	CtBP-E1A inh	Six1-Eya2 blk	BAZ2B inh
CCOc1ccc(C(=O)NC(=S)Nc2ccc(N3CCC(C)CC3)cc2)cc1[N+](=O)[O-]	u	10µM*	-32.2%	-13.0	-9.8	u
COc1cc(C(=O)NC(=S)Nc2ccc(N3CCCC3)cc2)cc(OC)c1OC	-31.5%	31.6µM*	10.2%	-11.6	-11.5	u
COc1ccc(OC)c(Nc2nc(-c3sc(N)nc3C)cs2)c1	50.1µM*	31.6µM*	u	-67.6*	u	44.7µM*
CCn1cc(C(=O)O)c(=O)c2cc(F)c(N/N=C/c3ccccc3)cc21	-7.9%	6.6%[59 µM]	22.0%	-73.9*	u	-1.3%
Cc1cccc(OCC(=O)Nc2ccc(S(=O)(=O)N3CCCC3)cc2)c1	-9.6%	31.6µM*	37.9%	-6.4	6.2	-9.2%
CCCn1nnnc1NC(=O)c1cccs1	u	35.5µM*	u	-1.0	-7.1	u
Cc1ccc(C(=O)COC(=O)c2cnccn2)cc1	-51.5%	u	29.8%	4.0	3.6	1.6%
C=C1CCN(C(Cc2ccccc2)C(=O)N2CCOCC2)S(=O)(=O)c2ccccc21 (stereo not given)	-3.4%	x	15.1%	x	x	x
NC(=S)N/N=C1\CC(n2nnn(-c3cccc(Cl)c3)c2=S)C2COC1O2 (stereo not given)	u	39.8µM*	-20.9%	-2.9	-1.2	u
Cc1cc(SCC(=O)c2cccc([N+](=O)[O-])c2)nc(=O)[nH]1	u	28.2µM*	u	x	-19.8	u
CCOC(=O)CC(=O)NC1(Cc2ccc(O)cc2)CCCCC1	-7.7%	2.4%	30.9%	5.5	-4.9	3.1%
N#Cc1nc(-c2ccco2)oc1N1CCCC1	-19.2%	25.3%[2.33 µM]	0.8%	0.0	-1.7	2.8%
COC(=O)/C=C/C(=O)Nc1cccnc1	-5.2%	50.1µM*	15.3%	1.5	-3.8	12.0%
CN(Cc1ccccc1)C(=O)c1ccc(NC(=O)C2CCCN(C(=O)OC(C)(C)C)C2)cc1 (stereo not given)	-21.7%	x	20.7%	2.4	-0.1	x
O=C(Nc1ccc2nn(-c3ccccc3)nc2c1)c1ccc(-c2cccc(Cl)c2)o1	-21.9%	14.1µM*	84.3%	x	x	-14.7%
COc1ccc(CCNc2nc(-c3ccc(F)cc3)c(CC(=O)O)s2)cc1OC	-27.9%	7.08µM*	u	1.8	-9.7	-29.5%
CC(C)(C)c1ccc(/C=N/NC(=O)C[n+]2ccccc2)cc1	-16.1%	-2.5%	4.7%	-7.8	6.0	-24.9%
C=Cc1ccc(C(=O)N2CCCC(Nc3ccc4c(c3)OCCO4)C2)cc1 (stereo not given)	u	39.8µM*	-30.0%	-4.0	-16.7	u
COc1ccc(/C=C2/SC(=S)N(NS(=O)(=O)c3ccccc3)C2=O)cc1	u	u	1.3%	0.0	-10.3	-28.3%
Cc1nnc(N2C(=O)c3oc4ccccc4c(=O)c3C2c2ccc(Cl)cc2)s1 (stereo not given)	u	-27.9%[59 µM]	-9.0%	x	x	-2.0%
O=C(NNC1CC(=O)N(c2ccc(Br)cc2)C1=O)c1ccco1 (stereo not given)	-15.6%	u	8.7%	14.6	-1.2	-10.7%
COc1ccc(C2Nc3ccccc3C(=O)N2O)cc1OC (stereo not given)	u	10µM*	47.3%	-22.3	2.5	-23.5%
Cc1nc2cc(N=NC3=C(O)CCCC3=O)ccc2s1	u	u	-17.1%	-7.3	-9.5	56.2µM*
Cc1cc2c(s1)c1cnn(Cc3ccc(F)cc3)c(=O)c1n2C	-27.4%	x	x	x	x	x
Cc1ccc(NC(=O)C2=CCN(S(=O)(=O)c3ccc(F)cc3)CC2)c(C)c1	-7.6%	u	48.4%	1.9	6.3	-0.2%
SMILES	JMJD2A Tudor	G9a inh	HP1b binding inh	CtBP-E1A inh	Six1-Eya2 blk	BAZ2B inh
CCCCn1c(N)c(N(CCOC)C(=O)COC(=O)CNC(=O)c2ccc(Cl)c(Cl)c2)c(=O)[nH]c1=O	-7.1%	x	56.5%	35.0	18.2	x
Nc1ccc2cc3ccc(N)cc3nc2c1	x	28.2µM*	x	x	x	x
COc1cc(NC(=O)CN(C)C2CCCCC2)c(C)cc1[N+](=O)[O-]	u	-6.0%	-10.2%	-2.5	-2.6	-11.1%
O=C(CSc1n[nH]c(-c2ccc(Cl)cc2Cl)n1)Nc1ccccn1	-11.5%	u	30.8%	-14.3	-16.2	-25.7%
COc1ccccc1CNC(=O)c1ccc2c(c1)N(Cc1cccc(C)c1)C(=O)c1ccccc1S2(=O)=O	-22.2%	-10.1%[59 µM]	11.6%	x	x	-9.5%
O=C(N/N=C/c1ccc(-c2ccccc2C(=O)O)o1)c1cccs1	89.1µM*	8.91µM*	4.9%	-22.4	-29.4	56.2µM*
O=C(CSc1nc2ncc(Cl)cc2[nH]1)Nc1cccc(F)c1	-19.6%	50.1µM*	35.8%	-1.1	-0.1	-23.3%
Cn1c(N)c(C(=O)COC(=O)C2(c3ccc(F)cc3)CCCC2)c(=O)n(C)c1=O	1.0%	11.7%[59 µM]	29.9%	0.1	-0.9	13.7%
COc1ccc(S(=O)(=O)N[C@@H](CSCc2ccccc2)C(=O)O)cc1	-17.2%	50.1µM*	18.4%	6.3	4.7	u
c1ccc(COc2ccc(OCCCn3cncn3)cc2)cc1	3.3%	-5.6%[59 µM]	51.9%	-2.9	-2.1	-16.9%
COc1ccc(C(=O)OCC(=O)NC2CC2)cc1	x	x	x	3.1	-3.5	x
CCCCNc1c(-c2cccc(-c3cc(C(C)=O)cs3)c2)nc2cc(C)ccn12	u	4.9%[2.33 µM]	-8.2%	u	-20.1	28.2µM*
O=c1c2ccccc2cnn1Cc1n[nH]c(=S)n1-c1ccc(F)cc1	6.31µM*	7.94µM*	29.1%	3.4	4.9	-18.3%
Cc1ccc(/C=N/N2CCN(C3c4ccccc4-c4ccccc43)CC2)s1	-33.8%	79.4µM*	-8.8%	3.8	4.2	-11.4%
C=CCNC(=O)c1ccsc1N	x	x	x	-19.7	-0.5	x
Cc1ccc(Nc2nc3c(S(=O)(=O)c4ccccc4)nnn3c3ccsc23)c(C)c1	-13.6%	-19.2%[59 µM]	23.2%	x	x	u
